TbPYK inhibitor: qHTS of Trypanosoma Brucei Inhibitors | TbPYK enzyme, Kinase-Glo Plus ATP luminescence, 45 min | AID 624173, 2012 | Potency, µM (titrated, usually from 76.8 µM), for the others: at the highest dose activity, negative = inhibition, most hits filed as inhibitors | 410,000 compounds, 0.12% hits; note: potency is the fitted concentration of half-maximal effect; % is set by controls: 0 for no effect and ±100 for the full control effect; nearly all actives have a fitted effect of over 50% in size
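Quantitative HTS: titrated library compounds versus trypanosomal pyruvate kinase in TEA buffer (pH 7.2) containing KCl, MgCl2, BSA and Tween-20. Reactions were initiated with ADP, 130 uM final. Kinase-Glo Plus luminescence was read after 45 min at RT.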
Cycloheximide cs: Cycloheximide Counterscreen for Small Molecule Inhibitors of Shiga Toxin. cell reporter, cycloheximide protein synthesis inhibition counterscreen. max response, %. 300,000 compounds, 12% hits; in the data active = max response mostly above about 13%, no sharp cut-off; inactive = mostly below about 14%; note: read at 38.3 µM for the half of the compounds with a filed dose; 0% is about no effect
Sm TGR inh: qHTS Assay for the Inhibitors of Schistosoma Mansoni Peroxiredoxins; Schistosoma mansoni thioredoxin glutathione reductase (TGR), Q962Y6; purified TGR, DTNB reduction, TNB absorbance 405 nm; Potency, µM (doses to about 114 µM), for inactives: at the top dose activity change, negative = inhibition, usual class: inhibitors; 360,000 compounds, 3% hits; note: potency is the fitted concentration of half-maximal effect; % is set by controls: 0 for no effect and ±100 for the full control effect; nearly all actives have a fitted effect of over 60% in size
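TGR 20 nM + NADPH 100 uM (dispensed conc.), cpd preinc 15 min RT; start with NADPH (500 uM addition) then DTNB (15 mM addition). Kinetic TNB absorbance, 405 nm filter. Four-parameter Hill fit across titration.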
LmPK inh: qHTS Assay for Inhibitors of Leishmania Mexicana Pyruvate Kinase (LmPK); purified LmPK, Kinase-Glo ATP luminescence, 1 h; 290,000 compounds, 0.37% hits; Potency, µM (doses to about 57.5 µM), inactives show at the highest dose activity change, negative = inhibition, usual class: inhibitors; AID 1721, 2009; Q27686; note: potency is the fitted concentration of half-maximal effect; % is set by controls: 0 for no effect and ±100 for the full control effect
Target sequence (Q27686 whole entry, looked up): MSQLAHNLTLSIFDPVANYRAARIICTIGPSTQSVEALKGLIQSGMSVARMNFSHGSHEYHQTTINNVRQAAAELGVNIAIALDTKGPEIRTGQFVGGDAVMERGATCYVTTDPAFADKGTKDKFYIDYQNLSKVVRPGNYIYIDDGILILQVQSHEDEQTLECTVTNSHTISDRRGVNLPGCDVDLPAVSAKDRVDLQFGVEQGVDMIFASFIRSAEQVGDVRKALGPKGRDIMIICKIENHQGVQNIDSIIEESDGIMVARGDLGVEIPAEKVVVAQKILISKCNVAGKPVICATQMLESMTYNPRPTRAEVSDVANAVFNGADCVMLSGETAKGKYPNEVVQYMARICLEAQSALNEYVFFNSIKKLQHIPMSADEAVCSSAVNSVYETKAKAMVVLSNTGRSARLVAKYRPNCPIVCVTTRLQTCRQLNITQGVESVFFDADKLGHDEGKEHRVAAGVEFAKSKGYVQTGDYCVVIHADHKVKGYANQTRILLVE
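Purified LmPK (0.1 nM) with 0.5 mM PEP and 0.1 mM ADP in imidazole buffer pH 7.2 with MgCl2/KCl, 1 h at room temperature. ATP formed was read by luciferase luminescence and normalized to no-enzyme and uninhibited controls.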
Shiga toxin inh: A qHTS for Small Molecule Inhibitors of Shiga Toxin; inhibition, % at 38.7 µM; 290,000 compounds, 9.2% hits; Vero cells, Shiga toxin protein synthesis inhibition reporter; AID 2315, 2010; in the data active = inhibition mostly above about 28%, no sharp cut-off; inactive = mostly below about 43%; note: 0% is about no effect
FBPA Giardia inh: qHTS Assay for Inhibitors of Fructose-1,6-bisphosphate Aldolase from Giardia Lamblia. A8B2U2. purified Giardia FBPA. Potency, µM (top dose mostly 59.6 µM), inactives show top-dose activity, negative = inhibition, most hits filed as inhibitors. 290,000 compounds, 0.71% hits. AID 2451, 2010; note: potency is the fitted concentration of half-maximal effect; % is set by controls: 0 for no effect and ±100 for the full control effect; nearly all actives have a fitted effect of over 55% in size
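40 nM FBPA preincubated 10 min at RT with compound (up to 57.5 uM final), then substrate plus GAPDH/TPI/NAD/arsenate coupling and diaphorase/resazurin added. Fluorescence read after 20 min at RT, 525/598 nm.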
Active calls of the source: *; ? = inconclusive; · = not tested or not shown; [ ] = another dose, or the depositor's remark. The entries come from a sample that favours hits as a whole. Unless noted, calls come from the whole dose curve; as a rule, active = well fitted curve in the direction sought with a large enough effect; inconclusive = small, poorly fitted or top-dose-only effect, or another doubt; inactive = no such curve, though single readings can be large; an effect the other way counts as inactive or inconclusive.

SMILES	TbPYK inhibitor	Cycloheximide cs	Sm TGR inh	LmPK inh	Shiga toxin inh	FBPA Giardia inh
CCOc1ccc(CCNC(=O)c2ccc3nc(N4CCC(C)CC4)sc3c2)cc1OCC	-7%	·	13%	·	·	·
CCC(C)NC(=O)CSc1nc2cc3c(cc2c(=O)n1Cc1ccc(C(=O)NCCc2ccc(OC)c(OC)c2)cc1)OCO3 (configuration not stated)	·	6	-3%	·	7	·
N/C(=N\OC(=O)c1cc([N+](=O)[O-])ccc1Cl)c1ccccn1	2%	23*	?	-4%	58*	-2%
N#C/C(=N\Nc1ccc(Cl)cc1)C(=N)N1CCCCCC1	-3%	43*	9%	5%	145*	-8%
COc1ccc(-c2cc(C(=O)N/N=C/c3cccnc3)c3ccccc3n2)cc1	-2%	27*	-27%	0%	31	·
CCOC(=O)N1CCC(NC(=O)c2ccc3c(c2)sc2nc(-c4ccccc4)cn23)CC1	-4%	39*	1%	1%	69*	2%
CC1=NN(C(=O)c2ccco2)C(O)(c2ccccc2)C1 (configuration not stated)	2%	45*	12%	0%	80*	-7%
Cc1ccc2nc(N/C(=N/S(=O)(=O)c3ccc(F)cc3F)c3ccccc3)sc2c1	3%	31*	2%	3%	66*	3%
COc1ccccc1CNC(=O)CN1C(=O)NC2(CCCc3sccc32)C1=O (configuration not stated)	-2%	·	-2%	·	·	·
COc1ccc2nc(NC3=NCCC3)sc2c1	2%	53*	12%	-9%	153*	1%
CCOC(=O)c1cc(-c2ccccc2)sc1NC(=O)CC	-11%	-1	2%	4%	-9	3%
COc1ccc(O)c(C(=O)c2cc(C#N)c(=O)n(-c3ccc(Cl)cc3)c2)c1	-3%	6	-18%	-1%	-1	-6%
CCOC(=O)c1ccc(NC(=S)NC(=O)c2cncc(Br)c2)cc1	1%	-5	?	6%	-4	-10%
CCN(CC(=O)Nc1ccc(NC(C)=O)cc1)C(=O)/C=C/c1ccc(C)o1	3%	·	45µM*	·	·	·
Cc1ccc(CNC(=O)c2ccc(CS(=O)Cc3ccccc3Cl)o2)cc1 (configuration not stated)	-10%	-1	35µM*	2%	20	·
COC(=O)c1ccc(NC(=S)NC2CC3CCC2C3)cc1 (configuration not stated)	-13%	41*	-15%	2%	104*	1%
O=C(CSc1ccccn1)Nc1ccc2c(c1)OCCO2	5%	54*	2%	-4%	89*	-7%
O=C(CSc1ncccn1)Nc1ccc2c(c1)OCO2	-1%	·	·	·	·	·
COc1ccc(NC(=O)CS(=O)c2ccccc2Cl)cc1 (configuration not stated)	-6%	15*	-2%	-3%	36	·
O=C(Nc1nc(-c2nc3ccccc3s2)cs1)C1COc2ccccc2O1 (configuration not stated)	-4%	23*	3%	2%	68*	9%
COc1cc(C(=O)NC(C)c2cnn(-c3ccccc3C)c2C)cc(OC)c1OC (configuration not stated)	0%	15*	0%[57.1 µM]	-2%	41	5%
COc1ccc(CCNc2ncnc3c2c(-c2ccccc2)cn3-c2ccc(Cl)cc2)cc1OC	2%	·	-3%	·	·	·
C[C@@H]1CN([C@@H](C)CO)C(=O)c2cc(NC(=O)c3ccccc3)ccc2O[C@@H](C)CCCCO[C@@H]1CN(C)S(=O)(=O)c1ccc(F)cc1	-4%	·	·	·	·	·
O=C(CSc1nnc(CNC(=O)c2c(F)cccc2F)o1)NCc1ccccc1Cl	7%	11	1%	-1%	20	-4%
COc1ccc(NC(=O)c2ccco2)cn1	-7%	11	-6%	4%	28	-1%
SMILES	TbPYK inhibitor	Cycloheximide cs	Sm TGR inh	LmPK inh	Shiga toxin inh	FBPA Giardia inh
O=C(c1ccc2c(c1)OCO2)n1nnc2ccccc21	·	0	10µM*	8%	13	-9%
CC(C)(C)OC(=O)N/N=C\C=C\c1ccc2c(c1)OCO2	-3%	29*	-14%	0%	34*	4%
CN(c1ccc(C(=O)NCCCn2ccnc2)cc1)S(C)(=O)=O	0%	-1	9%	0%	-3	-18%
O=C(NCCc1ccccc1)N1CCCC(CNS(=O)(=O)Cc2ccccc2)C1 (configuration not stated)	-1%	14*	10%	6%	22	2%
COc1ccc(Cl)cc1NC(=O)CCCC(=O)c1ccccc1	0%	1	7%	-2%	3	-3%
Cc1cc(C)cc(OC(=O)c2cc(-c3ccc(Cl)cc3)on2)c1	1%	·	6%	·	·	·
COc1ccc(C(=O)NCc2ccc3c(c2)OCO3)cc1S(=O)(=O)N1CCCC1	-13%	·	13%	·	·	·
O=C(CNCc1ccccc1Cl)Nc1ccc2c(c1)OCCO2	4%	45*	-3%	-6%	87*	?
COC(=O)c1ccc(NC(=O)CCc2nnc3ccc(N4CCC5(CC4)OCCO5)nn23)cc1	-1%	-3	-8%	2%	-7	-1%
COc1ccc2occ(C(=O)c3ccccc3)c2c1	-5%	38*	7%	-6%	66*	1%
Cc1cc(C)cc(NC(=O)CCc2nnc3n(C)c(=O)c4sccc4n23)c1	-2%	·	13%	·	·	·
COCCOC(=O)Cn1nnc2sc(-c3ccccc3)cc2c1=O	1%	·	-5%	·	·	·
COc1ccc(NC(=O)C2(C)Cc3c(-c4ccc(N(C)C)cc4)ccnc3O2)cc1OC (configuration not stated)	-4%	·	·	·	·	·
CCCc1nc2sc3ccccc3c(=O)c2c(=O)n1Cc1ccco1	-3%	9	35µM*	3%	-7	-4%
CCOC(=O)c1ccc(NC(=O)Nc2ccon2)cc1	2%	31*	-1%	-5%	66*	3%
Cc1ccc(NC(=O)CCc2ccc(C)o2)cc1	-8%	16*	7%	-4%	·	10%
Oc1c(CN2CCN(c3ccccc3)CC2)cc(Br)c2cccnc12	3%	-2	40µM*	-3%	17	-23%
CCC(C)NC(=O)c1ccc2c(c1)S(=O)(=O)c1ccccc1C2=O (configuration not stated)	-8%	32*	18µM*	-14%	14*	·
CC(C)CN(CCNC(=O)c1cc(-c2cccs2)nc2ccccc12)CC(C)C	3%	·	-3%	·	·	·
Cc1ccc(NC(=O)O/N=C/c2ccc(F)cc2)cc1	7%	33*	-8%	2%	47*	-4%
CCOC(=O)N1CCN(C(=O)c2ccc(NC(=O)c3ccc(C)cc3)cc2)CC1	-1%	31*	2%	1%	34	1%
O=S(=O)(c1ccc(Cl)cc1)N1CCN(c2nc(-c3ccc(Cl)cc3)nc3ccccc23)CC1	·	12	·	·	39	·

Screening data deposited in PubChem by National Center for Advancing Translational Sciences (NCATS).
